Pf apPOL inh = Pf-apPOL DNA polymerase inhibition. 210,000 tested, 0.25% active. Recombinant Pf-apPOL, molecular beacon fluorescence, 1.5 h. inhibition, % at 10 µM
mHTT CaM bind = mHTT-calmodulin interaction abrogation. P42858. AlphaScreen His-mHTT/GST-CaM binding, luminescence. inhibition, % at 15 µM. 190,000 tested, 3.6% active
Hits are given with their value; - = inactive; . = no result given; ! = not confirmed by another sample. Only some compounds are listed: those with a hit (about 3.5% of all), similar ones and a draw of the others. Cut-off read from the data, not from the text of the source: active = inhibition above about 50%; inactive = the rest.

SMILES | Pf apPOL inh | mHTT CaM bind
O=S(=O)(NC1CCCCC1Nc1ccccc1)c1ccccc1 (stereo unspecified) | - | -
Cc1nc(CC(=O)NC2CCc3[nH]c4ccc(Cl)cc4c3C2)c(C)s1 (stereo unspecified) | - | 99
O=C(NCc1ccccn1)c1cnn(-c2ccccc2)c1C(F)(F)F | - | -
CC1CCCN(S(=O)(=O)c2ccc3[nH]c4c(c3c2)CCCC4)C1 (stereo unspecified) | - | 63
CNC(=O)N1CCCC(c2cccc(C(=O)NCCN3CCCCCC3)c2)C1 (stereo unspecified) | - | -
COCC(=O)N1CCCn2nc(-c3cccc(C)c3)cc2C1 | - | -
O=C(c1cc2ccccc2[nH]1)N1CCCN(c2cc(-c3ccc4c(c3)OCO4)[nH]n2)CC1 | - | 56
O=C(Nc1ccccc1)[C@@H]1CC=C[C@@H]2CCN(C3CC3)C(=O)[C@@H]21 | - | -
CC(C)(C)OC(=O)Cn1c2ccccc2c2cc(N)ccc21 | - | 73
Cc1oc(C2CCN(C(=O)CC3CCCC3)CC2)nc1C(=O)N1CCCCC1 | - | -
Clc1cc2c(c3ncccc13)OCN(CCCN1CCOCC1)C2 | - | 100.0
Cc1cc(/C=C2\SC(=O)NC2=O)c(C)n1-c1ccc(I)cc1 | - | -
CCc1ccc(NC(=O)CN2C(=O)C(c3ccc(F)cc3)=NC2(C)C)cc1 | - | -
COc1ccc(Br)cc1C1=N/C(=C/c2cccc(Cl)c2)C(=O)O1 | - | -
CC(=O)c1ccc2c(c1)C1C=CCC1C(c1ccccc1Cl)N2 (stereo unspecified) | - | -
O=C1Nc2ccc(I)cc2C1=Cc1cc(Br)c(O)c(Br)c1 | - | .
CCCSc1nnc2c(n1)OC(c1cc3c(cc1[N+](=O)[O-])OCO3)Nc1ccccc1-2 (stereo unspecified) | - | -
CCCCSc1nnc2c(n1)OC(c1ccncc1)Nc1ccccc1-2 (stereo unspecified) | - | -
O=C1c2cccc(N3CCCC3)c2C(=O)c2cccc(Cl)c21 | - | 65.0
COC(=O)c1cnc2nc(C)ccc2c1Nc1cc(Cl)ccc1C | - | 65
CC(C)C1C(=O)N(Cc2cn(CC3CCCCC3)nn2)CCS(=O)(=O)N1Cc1ccc(-c2ccccc2)cc1 (stereo unspecified) | - | -
CC1=NOC(=O)/C1=C/c1ccccc1OCc1cccc(Cl)c1 | - | 55.0
c1ccc2nc(-c3nc4ccccc4[nH]3)ccc2c1 | - | -
O=C(C1CCC(CNS(=O)(=O)c2ccc(Br)s2)CC1)N1CCCC1 (stereo unspecified) | - | -
CC(=O)N1CCc2cc(Br)cc(S(=O)(=O)CC(=O)N3CCc4ccccc43)c21 | - | -
SMILES | Pf apPOL inh | mHTT CaM bind
COc1ccc(Cl)cc1NC(=O)C1CCN(c2nccc(C)n2)CC1 | - | -
COc1ccc(-c2csc(NC(=O)c3cccs3)n2)cc1 | - | -
O=C(CCC1CCCN(c2cc(NC3CC3)ncn2)C1)NCCc1ccccn1 (stereo unspecified) | - | -
O=C(NC1CC1)c1cccc(NC(=O)C2CCC2)c1 | - | -
COc1ccccc1N1CCN(CC(O)COC2CC3CCC2(C)C3(C)C)CC1 (stereo unspecified) | - | -
C=CCSc1nnc2n(C)c(=O)c3c(n12)-c1ccccc1CC31CCCCC1 | - | -
Cc1ccccc1NC(=O)c1cc2c(CO)cnc(C)c2oc1=Nc1ccc(C#N)cc1 | - | -
Cc1ccc(NC(=O)Cc2nc(-c3ccccc3)n[nH]2)cc1C | - | -
CC(=O)C1=C(C)NC(SCC(N)=O)=C(C#N)C1c1ccccc1Cl (stereo unspecified) | - | -
Cc1cc(C(=O)N2CCC(c3nc(C(=O)N4CCOCC4)c(C)o3)CC2)no1 | - | -
Cc1cc(C)nc(Nc2nc(C(=O)NCCOc3ccc(F)cc3)cs2)n1 | - | 91
Cn1c(=O)c(Cc2ccccc2)c(OC(=O)c2ccccc2)c2ccccc21 | - | .
COc1cc(OC)c(/C=N/NC(N)=S)cc1Br | . | -
Cc1cccc(N2CCN(C(=O)c3cn4c(n3)CCCC4)CC2)c1C | - | 54.0
COc1cc(OC)c(OC)cc1CNc1ccc(Br)cc1C | - | 76
Cc1sc2cc(C(=O)N3CCC(C)CC3)[nH]c2c1CN1CCOCC1 | - | 68.7
CCC(CO)NCC(O)Cn1c2c(c3cc(C)ccc31)CCCC2 (stereo unspecified) | - | 54
Cc1ccccc1N1CCN(C(=O)c2cn3c(n2)CCCC3)CC1 | - | -
COc1ccc(CN2CCc3nc(N4CCC(C)CC4)ncc3C2)cc1 | - | -
Cc1ccc(-c2noc(C3CCCN3S(=O)(=O)c3cc(C)c(C)cc3C)n2)cc1 (stereo unspecified) | - | -
Cc1ccc(NC(=O)c2cc3c(C)nn(-c4ccccc4)c3s2)cc1[N+](=O)[O-] | - | -
ClC(Cl)(Cl)CCCCn1nnc2ccccc21 | - | 100.0
O=C(NCCn1ncccc1=O)Nc1ccc(OC(F)(F)F)cc1 | - | -
CCC(NS(=O)(=O)c1ccccc1)(C(=O)O)c1ccccc1 (stereo unspecified) | - | -
COC(CNC(=O)c1cnn2c(C)c(Cc3cccc(Cl)c3)c(C)nc12)OC | - | 61.0
CCC(C)(C(=O)NC1CCCCC1)N(CC1CCCO1)C(=O)Cc1c[nH]c2ccccc12 (stereo unspecified) | - | 58.0
CCn1nc(-c2ccccn2)nc2c(=O)n(C)c(=O)nc1-2 | - | 84

Compound activity as filed in PubChem.
